a7 integrin act: activates integrin-mediated alleviation for muscular dystrophy | alpha7betagal myoblasts, beta-gal FDG fluorescence, 48 h | Potency, µM (titrated, usually from 38.3 µM), for inactives: at the top dose activation, hits mostly activators | hit rate 0.064% among 350,000;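 note: potency is the fitted concentration of half-maximal effect; 100% = response of the positive control SU9516; nearly all actives have a fitted effect of over 60% in size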
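alpha7betagal+/- myoblasts (passage 13, 250/well) treated 48 h at 37C with compounds at 1:260 dilution of DMSO stock. Lysed, then beta-galactosidase activity read as FDG fluorescence (ex 480/em 540) after 30 min, with pre-read for autofluorescence.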
Nrf2 ARE act: activates Nrf2 signaling | Potency, µM (highest dose often 46.1 µM), inactives show top-dose activation, usual class: activators | AREc32 ARE-luciferase reporter (MCF7-derived line), luminescence, 24 h | hit rate 0.31% among 410,000 | AID 624171; note: potency is the fitted concentration of half-maximal effect; % of control where 0% means no effect; nearly all actives have a fitted effect of over 65% in size
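Reporter line AREc32 (ARE-Fluc), seeded overnight in OPTI-MEM with 5% FBS; compound pin-transferred, 24 hr at 37 deg C, 5% CO2; luminescent read-out.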
IL-2 act: activates IL-2 in a cell-based reporter assay; IL-2 activation reporter assay, cell-based qHTS; stimulated with anti-CD3/CD4/CD28 beads; in transgenic mouse T cells; hit rate 0.065% among 360,000; activation, % (series mostly up to about 46 µM); AID 652025; in the data active = activation above about 50%; inconclusive = mostly about 30% to 49%; note: 0% is about no effect
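EGFP and DsRed fluorescence is measured by plate cytometry in unstimulated transgenic mouse T cells exposed to compound for 60 minutes, then stimulated 18 hours at 37 degrees C with anti-CD3/anti-CD4 beads plus anti-CD28.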
uPA generation: cell surface uPA generation inhibition; cell surface uPA generation assay, qHTS; Potency, µM (top dose mostly 38.3 µM), for inactives: top-dose activity change, negative = inhibition, actives largely listed as inhibitors; hit rate 0.31% among 330,000; AID 540303; active = well fitted inhibition curve with a large enough effect; inconclusive = small, poorly fitted or top-dose-only effect; inactive = no such curve, though single readings can be large or run the other way; tested in mouse RAW 264.7 cells; note: potency is the fitted concentration of half-maximal effect; % is set by controls: 0 for no effect and ±100 for the full control effect; nearly all actives have a fitted effect of over 55% in size
ALOX12 inh: blocks human arachidonate 12S-lipoxygenase; P18054; Potency, µM (highest dose often 108 µM), for the others: at the highest dose activity change, negative = inhibition, hits mostly inhibitors; AID 1671190; hit rate 1.1% among 580,000; purified 12hLO, xylenol orange hydroperoxide absorbance; note: potency is the fitted concentration of half-maximal effect; % is set by controls: 0 for no effect and ±100 for the full control effect
Target sequence (P18054 whole entry, looked up): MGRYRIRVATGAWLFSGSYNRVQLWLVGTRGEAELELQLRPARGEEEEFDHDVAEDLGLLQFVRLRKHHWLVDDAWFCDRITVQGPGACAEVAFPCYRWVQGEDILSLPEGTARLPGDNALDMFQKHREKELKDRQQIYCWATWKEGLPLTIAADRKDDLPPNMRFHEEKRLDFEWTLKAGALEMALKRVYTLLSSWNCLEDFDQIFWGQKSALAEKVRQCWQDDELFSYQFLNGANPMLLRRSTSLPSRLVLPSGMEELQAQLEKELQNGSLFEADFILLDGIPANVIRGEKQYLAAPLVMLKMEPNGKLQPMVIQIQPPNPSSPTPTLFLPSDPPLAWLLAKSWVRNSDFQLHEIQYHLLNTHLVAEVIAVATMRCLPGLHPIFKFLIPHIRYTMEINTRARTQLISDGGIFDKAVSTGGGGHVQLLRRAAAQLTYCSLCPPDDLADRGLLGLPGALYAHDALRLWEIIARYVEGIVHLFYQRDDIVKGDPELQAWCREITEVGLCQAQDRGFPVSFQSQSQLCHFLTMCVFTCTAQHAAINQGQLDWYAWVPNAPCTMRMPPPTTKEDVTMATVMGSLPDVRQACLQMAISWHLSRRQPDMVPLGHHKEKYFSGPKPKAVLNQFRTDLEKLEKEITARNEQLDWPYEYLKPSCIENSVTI
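Purified human 12hLO at 150 nM in 25 mM Hepes, 0.01% Triton X-100, pH 7.0, preincubated 15 min at room temperature with compound. Reaction started with 40 uM arachidonic acid, 30 min at room temperature. Hydroperoxide measured by Fe-xylenol orange, 573/405 nm absorbance ratio.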
An asterisk follows results filed as active; ? = inconclusive; · = no result given; ! = not confirmed by another sample; [ ] = remark or other dose. Most compounds without a hit are left out; they make up all but 1.5% or so of the library. Unless noted, calls come from the whole dose curve; as a rule, active = well fitted curve in the direction sought with a large enough effect; inconclusive = small, poorly fitted or top-dose-only effect, or another doubt; inactive = no such curve, though single readings can be large; an effect the other way counts as inactive or inconclusive.

SMILES	a7 integrin act	Nrf2 ARE act	IL-2 act	uPA generation	ALOX12 inh
C/C(=N\Nc1cc(C(F)(F)F)ccc1Cl)c1ccccc1O	-10.3%	11.2µM*	-0.3	-1.8%	-18.8%
CC(C)c1ccc(-c2nc3cc(NC(=O)c4cccnc4)ccc3o2)cc1	·	·	·	·	39.8µM*
Cc1ccc(C)c(NC(=O)CCc2ncc(-c3ccc(F)cc3F)o2)c1	·	·	·	·	-24.6%
COc1ccc(-c2cc(NC=O)c3ncc(-c4ccc(OC)c(OC)c4)n3c2)c(OC)c1	·	6.6%	-0.8	·	56.2µM*
Cc1ccc(-c2ccc(OC(=O)c3ccc(C)c(C)c3)cc2)cc1	·	·	·	·	-2.4%
Nc1ccc2cc3[nH]c4cc(N)ccc4c3nc2c1	-90.6%	?	424.3*	-12.6%	?
O=C(c1cccc(S(=O)(=O)N2CCOCC2)c1)N1CCN(S(=O)(=O)c2cccc([N+](=O)[O-])c2)CC1	-10.5%	0.0%	0.2	-1.4%	2.2%
CCCNC(=O)CN1CCN(c2ccc(NC(=O)c3ccc(OC)cc3)cc2C(=O)O)CC1	·	-1.2%	·	·	?
Cc1ccc(NC(=O)c2ccc([N+](=O)[O-])o2)cc1C	-53.5%	?	0.8	-12.9%	-13.3%
O=C1COc2ccc(C(=O)COC(=O)/C=C/c3ccco3)cc2N1	-19.0%	2.24µM*	4.0	-16.2%	·
Cc1cc(C(F)(F)F)c(C#N)c(=S)[nH]1	·	·	·	·	15.8µM*
CC1CC2=C(NC(=S)NC2c2cccc(F)c2)/C(=C/c2cccc(F)c2)C1 (configuration not stated)	13.8%	0.5%	-1.0	3.9%	28.2µM*
N#C/C(=C/c1ccc(OC(F)F)cc1)C(N)=S	·	·	·	·	31.6µM*
FC(F)(F)c1ccc(Cl)c(N/N=C/c2ccc(Cl)cc2Cl)c1	·	·	·	·	39.8µM*
COCc1nc(C2CCN(C(=O)C3CCCC3)C2)no1 (configuration not stated)	·	·	·	·	33.6%
OC(c1ccccc1)(c1nc(-c2ccc3c(c2)OCO3)cs1)C(F)(F)F (configuration not stated)	·	-1.2%	-0.1	·	?
O=C(/C=C/c1ccc(C(F)(F)F)cc1)N1CCN(C(=O)C2CC2)CC1	·	·	·	·	-4.4%
CCOc1ccc2c(c1)cc(C(=O)NCc1cccc(OC)c1)n2C	·	·	·	·	-3.8%
COc1cc(N2C(=O)C=CC2=O)c(OC)cc1Cl	-64.1%	-0.6%	-3.6	-12.3%	15.8µM*
CC(/C=N/NC(=O)CSc1nc2ccccc2n1C)=C\c1ccco1	-19.5%	12.6µM*	2.1	-4.8%	-26.4%
N#CCCn1cc(-c2csc(NC3CCCC3)n2)c2ccccc21	·	·	·	·	6.31µM*
COc1ccccc1CCNC(C)CCc1ccc(O)cc1 (configuration not stated)	-21.1%	-0.2%	0.4	-0.2%	6.4%
CC(C)(C)NC(=O)CNC(=O)CC1C=CCC1 (configuration not stated)	·	·	·	·	0.7%
N#C/C(=C/c1cccc(O)c1)C(=O)c1c[nH]c2cc(F)ccc12	·	·	·	·	15.8µM*
CCOC(=O)C1CCN(Cc2cc(=O)oc3ccc(Cl)cc23)CC1	·	·	·	·	8.2%
SMILES	a7 integrin act	Nrf2 ARE act	IL-2 act	uPA generation	ALOX12 inh
COc1ccc(-n2c(=S)[nH]c3[nH]ncc3c2=O)cc1	-17.9%	-0.4%	0.5	0.6%	14.5%
COc1ccc(CN2CCNC(=O)C2CC(=O)NC2CCCCCC2)c(C)c1C (configuration not stated)	-0.9%	-0.4%	-3.7	4.8%	31.6µM*
Cc1ccc(CN(C)C(=O)Cc2cccc3cccnc23)c(C)c1	·	·	·	·	-25.8%
Cc1ccccc1CN1CCN(C(=O)c2cccc3cccnc23)CC1	·	·	·	·	8.1%
CCCCn1c(=S)[nH]c2c(=O)n(C)c(=O)n(C)c21	2.6%	-0.1%	1.2	·	44.7µM*
COc1ccc(-c2cnc3n2CC(C(=O)NCCCN2CCN(C)CC2)CC3)cc1 (configuration not stated)	·	·	·	·	28.3%
Fc1cccc(/C=N/Nc2ccc(Cl)c(Cl)c2)c1	·	·	·	·	5.01µM*
O=C1c2ccccc2C(=O)c2c(Nc3ccc(CCO)cc3)ccc(O)c21	11.1%	3.98µM*	-2.9	-6.5%	29.1%
CC(Sc1ccc2c(c1)OCCO2)C(=O)Nc1ccc(C#N)cc1 (configuration not stated)	·	·	·	·	-19.5%
CCn1c(=O)n(CC)c2cc(NC(=O)[C@H]3CC[C@@H](N)C3)c(C)cc21	·	·	·	·	22.5%
O=C(O)CCCCCCCCCCCC(=O)O	·	·	·	·	-1.5%
CCN(CC)S(=O)(=O)c1ccc(OC(C)C)c(NC(=O)c2ccc(S(=O)(=O)N(C)C)cc2)c1	·	·	·	·	-0.2%
Cc1ccc2nc(N3C(=O)C(O)=C(C(=O)c4ccc(C)o4)C3c3cccc(O)c3)sc2c1 (configuration not stated)	10.9%	3.3%	-1.3	3.4%	12.6µM*!
Cc1nc(SCc2nc3ccccc3[nH]2)c2oc3cc(Br)ccc3c2n1	·	9.6%	-2.4	-15.9%	-4.6%
N#Cc1nc(C2CC2)oc1N1CCN(CC(=O)NC(N)=O)CC1	·	·	·	·	5.8%
Cc1cccc(C(=O)Nc2ccc(NC(=S)NC(=O)c3cccc(Cl)c3)cc2)c1	·	·	·	·	17.8µM*
COc1cccc(OC)c1C(=O)Nc1ccc(-c2nc3ccccc3o2)cc1	·	·	·	·	39.8µM*
Oc1ccc(Cl)c2cccnc12	-32.2%	15.3%	-0.4	-8.4%	4.55µM*!
CC(C)Oc1ccc(C(CCNCc2ccc(O)cc2)c2ccccc2)cc1 (configuration not stated)	-74.0%	-1.4%	-2.8	?	39.8µM*
O=C(C1CCCN(Cc2ccc(Cl)cc2)C1)N1CCCCC1 (configuration not stated)	-10.5%	0.2%	-2.0	0.3%	0.631µM*
O=C(NC(=S)Nc1cccc(Cl)c1N1CCCCC1)c1ccc2c(c1)OCCO2	0.0%	3.8%	-0.9	1.9%	15.8µM*
CCOC(=O)c1c(C)n(S(=O)(=O)c2ccc(C)cc2)c2ccc(O)c(C(=O)O)c12	12.4%	-0.9%	-0.1	-0.3%	56.2µM*
CCCN1C(CC(C)C)=NS(=O)(=O)c2cc(NC(=O)c3ccccc3Cl)ccc21	·	·	·	·	6.0%
c1ccc2c(-c3csc(NC4CC4)n3)c[nH]c2c1	·	·	·	·	-49.9%
Cc1cc(C)c2nc(SCC(=O)NCCC3=CCCCC3)cc(C)c2c1	8.7%	-0.4%	0.4	1.6%	15.8µM*
COC(=O)CNC(=O)N1CC[C@H]2C(=O)NCCCCCCN(Cc3ccncc3)[C@@H]2C1	·	·	·	·	30.8%
Cc1ccc2cccc(NC(=O)c3ccc(-c4cccc([N+](=O)[O-])c4)o3)c2n1	·	6.5%	·	·	1.2%
FC(F)(F)c1ccc(Cl)c(N/N=C/C(c2ccccc2)c2ccccc2)c1	·	·	·	·	14.4%
Cc1ccccc1CNC(=O)c1cnc2ccccc2n1	·	·	·	·	4.47µM*
CC(C)OCCCn1c(=S)[nH]c2ncccc2c1=O	-9.1%	-2.2%	0.1	-3.5%	-23.8%
